Measured values as given in PubChem BioAssay (EPA / NIEHS).
Where “and” joins values, the source holds several entries; their conditions need not be identical. Identical values can stand only once. Where a structure was tested more than once in an assay, its records may differ in their call. Calls of active or inactive are those of the source. The calls were made as follows: active = hit-call score of the fitted dose curve at least 0.9, where 1 is the maximum; inactive = score below 0.9.

Assays:
[1] = read-out: Monokine induced gamma interferon (MIG), CXCL9 (gene 4283); assay: BSK_SAg_MIG: BioMAP Diversity Plus: SAg Assay for Monokine induced gamma interferon (MIG) Biomarker Activity (AID 2283092); settings: primary human HUVEC with PBMC; actives raise or lower the signal
Summary of the method: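 Values reflect bidirectional fitting of ELISA-measured MIG against DMSO vehicle, taken 24 h after dosing of a co-culture of human umbilical vein endothelial cells and peripheral blood mononuclear cells.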

[2] = BSK_SAg_PBMCCytotoxicity: PBMC Cytotoxicity Assessment in the BioMAP Diversity Plus: SAg Assay (AID 2283093); settings: primary human HUVEC with PBMC;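 also: PBMC viability measured as Alamar Blue reduction fluorescence at 546/580 nm; fitted both ways against DMSO so a hit may be loss or gain of signal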;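 as to AC50: PBMC superantigen activated with SEB plus TSST-1 one hour after compound addition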
Summary of the method: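 HUVEC/PBMC co-culture; PBMC exposed to chemical 1 h before SEB and TSST-1 activation (20 ng/mL each), incubated 90 h, then Alamar Blue 6 h, fluorescence 546/580 nm. Bidirectional fit versus DMSO baseline.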

[3] = read-out: Interleukin-8 (IL8), CXCL8 (gene 3576); assay: BSK_SAg_IL8: BioMAP Diversity Plus: SAg Assay for Interleukin-8 (IL8) Biomarker Activity (AID 2283094); settings: primary human HUVEC with PBMC; actives raise or lower the signal
Summary of the method: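 Human umbilical vein endothelial cells co-cultured with peripheral blood mononuclear cells; IL-8 measured by ELISA 24 h after chemical dosing. Bidirectional concentration-response fitting used DMSO as negative control and activity baseline.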

[4] = BSK_SAg_Proliferation: Cell Proliferation Assessment in the BioMAP Diversity Plus: SAg Assay (AID 2283095); settings: primary human HUVEC with PBMC;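 also: relative cell number as total protein by SRB absorbance in sub-confluent culture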
Summary of the method: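 Human umbilical vein endothelial cells co-cultured with peripheral blood mononuclear cells; total protein measured by sulforhodamine B staining (0.1% SRB after 10% TCA fixation), absorbance at 560 nm, at 96 h. Bidirectional fit against DMSO baseline.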

[5] = BSK_SAg_SRB: Viability Assessment in the BioMAP Diversity Plus: SAg Assay (AID 2283096); settings: primary human HUVEC with PBMC;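 also: cells read one day after compound addition; hits may be either gain or loss of signal compared with DMSO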
Summary of the method: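 Human umbilical vein endothelial cells co-cultured with PBMC, read 24 h after compound dosing. Total protein measured by sulforhodamine B staining (0.1% SRB after 10% TCA fixation, absorbance 560 nm); bidirectional fit versus DMSO baseline.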

Row | SMILES | outcome [1] | outcome [2] | outcome [3] | outcome [4] | outcome [5] | AC50 [2] | AC50 [4] | AC50 [5] | AC50 [1] | AC50 [3]
1 | Cc1cccc2c1ccc1ccccc12 | inactive | inactive | inactive | inactive | inactive | – | – | – | – | –
2 | C=COC(=O)C(C)(C)CCCCCC | inactive | – | inactive | – | – | 36.8 µM (active) | 30.7 µM (active) | 36.1 µM (active) | – | –
3 | Clc1ccc(Nc2nnc(Cc3ccncc3)c3ccccc23)cc1 | inactive | inactive | inactive | inactive | inactive | – | – | – | – | –
4 | CCCCC=O | inactive | inactive | inactive | inactive | inactive | – | – | – | – | –
5 | CN(C)CCOC(c1ccccc1)c1ccccc1 | inactive | inactive | inactive | inactive | inactive | – | – | – | – | –
6 | CC(=O)Nc1ccc(O)cc1 | inactive | inactive | inactive | inactive | inactive | – | – | – | – | –
7 | OCCN1CN(CCO)CN(CCO)C1 | – | – | – | – | – | 27 µM (active) | 26 µM (active) | 33.4 µM (active) | 33.1 µM (active) | 13.1 µM (active)
8 | Cc1ccc(C(=O)c2ccccc2)cc1 | inactive | inactive | inactive | inactive | inactive | – | – | – | – | –
9 | CN(CCO)S(=O)(=O)C(F)(F)C(F)(F)C(F)(F)C(F)(F)C(F)(F)C(F)(F)C(F)(F)C(F)(F)F | inactive | inactive | inactive | inactive | inactive | – | – | – | – | –
10 | COc1cccc(O)c1 | inactive | inactive | inactive | inactive | inactive | – | – | – | – | –
11 | C[C@]12CC[C@@H]3c4ccc(O)cc4CC[C@H]3[C@@H]1C[C@@H](O)[C@@H]2O | inactive | inactive | inactive | inactive | inactive | – | – | – | – | –
12 | O=C(O)CCC(F)(F)C(F)(F)C(F)(F)C(F)(F)C(F)(F)C(F)(F)F | inactive | inactive | inactive | inactive | inactive | – | – | – | – | –
13 | O=C(NO)c1ccccc1 | inactive | inactive | inactive | inactive | inactive | – | – | – | – | –
14 | C=CC(=O)OCCC(F)(F)C(F)(F)C(F)(F)C(F)(F)C(F)(F)C(F)(F)C(F)(F)C(F)(F)F | inactive | inactive | inactive | inactive | inactive | – | – | – | – | –
15 | CC[N+](CC)(CC)Cc1ccccc1 | inactive | inactive | inactive | inactive | inactive | – | – | – | – | –
16 | O=C(c1ccccc1)c1ccccc1 | inactive | inactive | inactive | inactive | inactive | – | – | – | – | –
17 | Oc1cc2ccccc2cc1O | inactive | inactive | inactive | inactive | inactive | – | – | – | – | –
18 | COCN(COC)c1nc(N(COC)COC)nc(N(COC)COC)n1 | inactive | inactive | inactive | inactive | inactive | – | – | – | – | –
19 | O=C(O)CCC(F)(F)C(F)(F)C(F)(F)C(F)(F)C(F)(F)F | inactive | inactive | inactive | inactive | inactive | – | – | – | – | –
20 | OCC(CO)(CBr)CBr | inactive | inactive | inactive | inactive | inactive | – | – | – | – | –
21 | Oc1c(Cl)cc(Cl)cc1Sc1cc(Cl)cc(Cl)c1O | – | – | – | – | – | 29.1 µM (active) and 30 µM (active) | 5.29 µM (active) and 5.92 µM (active) | 23.8 µM (active) and 17.2 µM (active) | 12.4 µM (active) and 12 µM (active) | 4.54 µM (active) and 5.28 µM (active)
22 | O=P(O)(O)CCC(F)(F)C(F)(F)C(F)(F)C(F)(F)C(F)(F)C(F)(F)C(F)(F)C(F)(F)F | inactive | inactive | inactive | inactive | – | – | – | 25.1 µM (active) and 38.3 µM (active) | – | –
23 | O=P(O)(O)CCC(F)(F)C(F)(F)C(F)(F)C(F)(F)C(F)(F)C(F)(F)F | inactive | inactive | inactive | inactive | inactive | – | – | – | – | –
24 | O=C1NS(=O)(=O)c2ccccc21 | inactive | inactive | inactive | inactive | inactive | – | – | – | – | –
25 | O=C1OC2(c3ccccc31)c1cc(I)c(O)c(I)c1Oc1c2cc(I)c(O)c1I | inactive | inactive | inactive | inactive | inactive | – | – | – | – | –
26 | N=C(N)c1ccc(OCCCCCOc2ccc(C(=N)N)cc2)cc1 | inactive | inactive | – | – | inactive | – | 13.6 µM (active) | – | – | 6.91 µM (active)
27 | O=C(NCc1ncc(C(F)(F)F)cc1Cl)c1c(Cl)cccc1Cl | inactive | inactive | inactive | inactive | inactive | – | – | – | – | –
28 | CCCCCCCCCCCC | inactive | inactive | inactive | inactive | inactive | – | 36.6 µM (active) | – | – | –
29 | O=C(O)C(F)(F)OC(F)(F)C(F)(F)OC(F)(F)C(F)(F)OC(F)(F)C(F)(F)C(F)(F)C(F)(F)F | – | – | – | – | – | 44.5 µM (active) and 45.8 µM (active) | 49.6 µM (active) and 47.7 µM (active) | 51.5 µM (active) and 53.1 µM (active) | 49.2 µM (active) and 53.4 µM (active) | 30 µM (active) and 24.7 µM (active)
